Screening results from PubChem.
This is a sample that favours compounds with a hit; in the whole collection about 0.95% have one here.
Rhodamine fluor: rhodamine region autofluorescence. 59,000 compounds, 0.05% hits. AID 594. max dye-equivalent concentration, M. Rhodamine-region fluorescence, 547/598 nm, Tris buffer; stronger effect = higher value; in the data active means max dye-equivalent concentration above about 11 nM; inconclusive means between about 1.1 nM and that limit
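A six-point rhodamine series on each plate calibrates the signal. Compounds sit in 100 mM Tris (pH 8.0) for 15 min at ambient temperature before imaging through 547 nm/598 nm filters.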
A647 autofl: A647 region autofluorescence; 59,000 tested, under 10 active; max dye-equivalent concentration, M; AID 592; Compound fluorescence, A647 channel (570/671 nm), Tris buffer;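 further: values scaled relative to a standard on each plate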
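Compound fluorescence was measured in 100 mM Tris buffer, pH 8.0, after 15 min at room temperature, using 570 nm excitation and 671 nm emission filters. Signal was normalized to a per-plate Alexa 647 standard curve and expressed as dye-equivalent concentration at each compound concentration.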
Texas Red fluor: compound fluoresces in the Texas Red spectral region; Compound fluorescence, Texas Red channel, 547/618 nm; stronger effect = higher value; max dye-equivalent concentration, M; 59,000 compounds, 0.06% hits; AID 587; in the data active means max dye-equivalent concentration above about 10 nM; inconclusive means between about 1.1 nM and that limit
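Fluorescence at ex 547/em 618 nm, normalized against an on-plate Texas Red standard series to give dye-equivalent concentration per compound concentration. Buffer 100 mM Tris, pH 8.0; 15 min RT incubation before CCD imaging.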
Fluorescein fluor: fluorescein region autofluorescence; Compound autofluorescence, 480/540 nm, fluorescein-equivalent; stronger effect = higher value; max fluorescein-equivalent concentration, M; 59,000 compounds, 0.91% hits; AID 593; in the data active means max fluorescein-equivalent concentration above about 10 nM; inconclusive means between about 1.1 nM and that limit
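Tris 100 mM pH 8.0; 15 min RT; CCD read, ex 480/em 540 nm. Output: fluorescein-equivalent concentration per compound concentration, from six-point dye series on each plate.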
Resorufin fluor: compounds fluorescent in resorufin spectral region | Compound fluorescence, resorufin region 547/598 nm, buffer; stronger effect = higher value | max dye-equivalent concentration, M | 59,000 compounds, 0.04% hits | AID 588
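Read-out: intrinsic compound fluorescence at ex 547/em 598 nm after 15 min at RT in pH 8.0 Tris (100 mM). Values expressed as resorufin-equivalent concentration from per-plate standard series.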
A488 fluor: A488 region autofluorescence; max dye equivalency, M; compound autofluorescence, A488 spectral region, dye equivalency; Compound Type: qHTS ECL - MLSMR; 59,000 compounds, 0.1% hits
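Read-out: relative fluorescence at 480/540 nm, expressed as Alexa 488 dye-equivalent concentration from a six-point A488 standard included per plate. Conditions: 100 mM Tris, pH 8.0; 15 min incubation, room temperature.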
An asterisk follows results filed as active; i = inactive; ? = inconclusive; ! = not confirmed by another sample. Unless noted, how the calls were made is not given here.

SMILES | Rhodamine fluor | A647 autofl | Texas Red fluor | Fluorescein fluor | Resorufin fluor | A488 fluor
CCOC(=O)C1CCN(c2nc3ccccc3nc2C(C#N)C(=O)OC(C)C)CC1 (stereo not given) | i | 6.6e-09 | i | 1.29e-08M* | i | i
O=C(COC(=O)c1cnccn1)Nc1ccc(Cl)cc1 | i | 3.2e-09 | i | 1.13e-08M* | i | i
CC1=CC(=O)C2=C(C)CC[C@@H]3[C@H](OC(=O)[C@H]3C)[C@H]12 | i | 1.64e-08 | i | ? | i | i
N#CCCn1c(=O)c(-c2cccs2)nc2cnc(N3CCOCC3)nc21 | i | 3.27e-08 | i | 1.3e-08M* | i | i
CN(C)c1ccc(/C=c2\sc3n(c2=O)CCCN=3)cc1 | i | 1e-09 | i | 1.45e-08M* | i | i
CN1/C(=C\C(=O)COC(=O)Cn2nnc(-c3ccccc3)n2)C(C)(C)c2ccccc21 | ? | 9.5e-09 | 2.21e-08M* | ? | ? | i
NC1=CC(=O)c2cccc3cccc1c23 | i | 2.59e-08 | i | 3.56e-08M* | i | ?
Nc1ncnc2nc[nH]c12.Nc1ncnc2nc[nH]c12.[Cl][Pt]([Cl])([Cl])[Cl] | i | 1e-09 | i | i | i | i
CCN(CC)c1nc2ccccc2nc1C(C#N)C(=O)NCCc1ccccc1 (stereo not given) | i | 1.48e-08 | ? | 1.13e-07M* | i | ?
Cc1ccccc1-n1c(=O)cc(N2CCC3(CC2)OCCO3)[nH]c1=O | i | 2.1e-09 | i | i | i | i
COc1cccc(-c2cn3nc(C)c(C)nc3n2)c1 | i | 1.4e-09 | i | i | i | i
Nc1cccc(OCc2nc(N)nc(N)c2-c2ccc(Cl)cc2)c1 | i | 1.6e-09 | i | ? | i | i
O=C(/C=C\c1ccc(O)cc1)c1ccc(O)cc1O | i | 1.96e-08 | ? | 3.71e-08M* | i | ?
CCn1cc(C(=O)NCc2ccco2)c(=O)c2cc(S(=O)(=O)N3CCCCCC3)ccc21 | i | 1e-09 | i | i | i | i
CN1CCc2c(sc3c2C(=O)NC(c2ccco2)N3)C1 (stereo not given) | i | 4.33e-08 | i | 1.33e-08M* | i | i
CNC(=O)c1cc2ccc(OC)cc2oc1=O | i | 1e-09 | i | 1.66e-08M* | i | i
COc1cccc(/C=C/c2ccncc2)c1OC | i | 2.72e-08 | i | i | i | i
O=c1nccc(NCc2ccco2)[nH]1 | i | 6.4e-09 | ? | ? | i | i
COc1ccc(-c2nc3cnc(OC)nc3n(CCC#N)c2=O)cc1 | i | 1.38e-08 | i | ? | i | i
CC(=Nc1ccc(O)cc1)c1sc2ccccc2c1O | i | 4.7e-09 | ? | 1e-07M* | i | ?
CC1(C)CC(=O)C2=C(C1)OC(N)=C(C#N)C21CCN(Cc2ccccc2)CC1 | i | 3.71e-08 | i | 3.17e-08M* | i | ?
COc1ccc(CCn2c(=N)c(C#N)cc3c(=O)n4ccccc4nc32)cc1 | i | 2.7e-09 | i | 1.01e-08M* | i | i
COc1ccc(-c2nnc(-c3ccc(N(C)C)cc3)o2)cc1 | i | 9.2e-09 | ? | i | i | i
CCCCOc1ccc(-c2c(C#N)c(N)nc(SCC(N)=O)c2C#N)cc1 | ? | 3.5e-08 | ? | 1.01e-08M* | i | i
COc1ccc(N=c2oc3cc(O)ccc3cc2C(=O)NCC2CCCO2)c(OC)c1 (stereo not given) | i | 2.59e-08 | i | 1.37e-08M* | i | i
SMILES | Rhodamine fluor | A647 autofl | Texas Red fluor | Fluorescein fluor | Resorufin fluor | A488 fluor
COc1ccc(C(=O)[C@H]2[C@H]3[C@@H](C(=O)[C@@H]4OC[C@H]3O4)[C@H]3C=Cc4ccccc4N32)c(OC)c1 | i | 2.05e-08 | i | i | i | i
CCn1nc(-c2ccccc2)c2nc3ccccc3nc21 | i | 1e-09 | i | 2.42e-07M* | i | 1.2e-08M*
CCCCC[C@H](CC(=O)NO)C(=O)N[C@@H](C(=O)N1CCC[C@H]1CO)C(C)C | i | 2.97e-08 | i | ? | i | i
C1CCN(CC[C@@H]2CCCCN2)CC1 | i | 5.4e-09 | i | ? | i | i
O=C(CCN1CCCCC1)c1csc2ccccc12 | i | 1e-09 | i | i | i | i
CC[C@@]12CCCN3CCc4c(n(c5ccccc45)C(=O)C1)[C@H]32 | i | 1e-09 | i | 1.2e-08M*! | i | i
C[C@@H](COc1ccc(/C=C\c2ccccc2)cc1)[N+](C)(C)C | i | 4.75e-08 | i | ? | i | i
c1ccc(-c2nnc(Cn3c4ccccc4c4nc5ccccc5nc43)o2)cc1 | i | 4.71e-08 | i | ? | i | i
Cc1sccc1C1C(C#N)=C(N)SC(N)=C1C#N | i | 2.74e-08 | i | 1.23e-08M* | i | i
CCc1ccc(CCC(=O)O)nc1 | i | 1.2e-08 | i | i | i | i
Cc1nc2nc(-c3cccs3)cn2nc1C | i | 3.1e-09 | i | 6.02e-08M* | i | ?
O=C(NCc1ccc(F)cc1)C1CCN(C(=O)NCc2ccccc2)CC1 | i | 1e-09 | i | 1.03e-08M* | i | i
CCOC(=O)c1cnc(-n2nc(C)cc2C)nc1NC | i | 1.8e-09 | i | 1.02e-08M* | i | i
CN1CCc2c(sc3c2C(=O)NC(c2ccc4c(c2)OCO4)N3)C1 (stereo not given) | i | 2.33e-08 | ? | ? | i | i
CC1(C)CCC(NC(=O)[C@H](N)CCC(=O)O)CC1 | i | 1e-09 | i | ? | i | i
COc1cc(N2C(=O)NC3CC2(C)Oc2ccccc23)cc(OC)c1OC (stereo not given) | i | 4.23e-08 | i | i | i | i
COc1cccc(C2C=C(c3ccc(Br)s3)Nc3ncnn32)c1OC (stereo not given) | i | 1e-09 | i | 1.45e-08M* | i | i
Fc1ccc(Br)cc1C1C=C(c2ccc(Br)s2)Nc2ncnn21 (stereo not given) | i | 3.4e-09 | i | ? | i | i
